Reference: PubChem BioAssay AID765 (NMMLSC, 2007)
Activity calls are given as the source filed them. Cut-off read from the data, not from the text of the source: active = inhibition above about 31%; inactive = the rest.

Target: N-formyl peptide receptor 2 (Homo sapiens) (UniProt P25090)
Assay: human FPR2 ligand displacement single-point screen – cell-based, flow cytometry, single concentration (AID 765)
Conditions: FPRL1-expressing cells, fluorescent ligand binding inhibition, stronger effect = higher value; at 5.1 µM unless noted

Chain of N-formyl peptide receptor 2 (Homo sapiens) (P25090 whole entry, looked up): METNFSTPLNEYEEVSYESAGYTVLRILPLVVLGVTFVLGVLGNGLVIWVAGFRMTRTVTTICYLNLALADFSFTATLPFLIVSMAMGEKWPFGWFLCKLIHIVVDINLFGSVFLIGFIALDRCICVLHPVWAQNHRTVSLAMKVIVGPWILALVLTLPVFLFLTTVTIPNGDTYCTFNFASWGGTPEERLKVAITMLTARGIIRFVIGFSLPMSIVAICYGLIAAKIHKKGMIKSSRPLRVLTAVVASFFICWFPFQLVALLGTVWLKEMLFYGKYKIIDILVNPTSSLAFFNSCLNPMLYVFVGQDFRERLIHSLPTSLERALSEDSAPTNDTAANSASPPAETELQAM

inhibition, active:
COc1ccc(-c2cc(C(F)(F)F)nc(N3CCN(Cc4ccccc4)CC3)n2)cc1OC 69.2% [at 4.9 µM]
COc1ccc(CC(=O)Nc2cc(-c3cn4cccnc4n3)ccc2OC)cc1 64.2% [at 5.7 µM]
CCC(=O)Nc1cc(-c2cn3cccnc3n2)ccc1OC 41.3% [at 7.5 µM]

inhibition, inactive:
O=C(c1ccc(Cl)cc1)N1CCN(c2nc(-c3ccccc3)c3ccccc3n2)CC1 1.6% [at 5.2 µM]
Fc1ccc(-c2cc(C(F)(F)F)nc(N3CCN(c4cccc(Cl)c4)CC3)n2)cc1 19.5%
O=C(O)CCC(=O)N1CCN(c2nc(-c3ccccc3Cl)c3cc(Br)ccc3n2)CC1 -2% [at 4.4 µM]
O=C(c1cccc(F)c1)N1CCN(c2nc(-c3cccs3)cc(C(F)(F)F)n2)CC1 -12.6%
FC(F)(F)c1cc(-c2cccs2)nc(N2CCN(C(c3ccccc3)c3ccccc3)CC2)n1 -11% [at 4.6 µM]
COc1ccc(C2CC(=O)c3cnc(N4CCN(Cc5ccc6c(c5)OCO6)CC4)nc3C2)cc1OC (configuration not stated) 11.9% [at 4.4 µM]
CN1CCN(c2nc(-c3ccccc3)c3cc(Cl)ccc3n2)CC1 -15% [at 6.6 µM]
Clc1cccc(-c2nc(N3CCN(Cc4ccccc4)CC3)nc3c2COc2ccccc2-3)c1 0.5% [at 4.7 µM]
CC(N)C(=O)N1CCN(c2nc(-c3ccccc3)c3cc([N+](=O)[O-])ccc3n2)CC1 (configuration not stated) 3.9% [at 5.5 µM]
FC(F)(F)c1cc(-c2cccs2)nc(N2CCN(Cc3ccccc3)CC2)n1 12.5% [at 5.5 µM]
COc1ccc(-c2cc(C(F)(F)F)nc(N3CCN(C(c4ccccc4)c4ccccc4)CC3)n2)cc1OC 25.4% [at 4.2 µM]
Clc1cccc(-c2nc(N3CCN(c4ccccc4)CC3)nc3c2COc2ccccc2-3)c1 -0.8% [at 4.9 µM]
CC(C)(C)OC(=O)N1CCN(c2nc(-c3ccccc3Cl)c3cc(Br)ccc3n2)CC1 -9.1% [at 4.4 µM]
CC(C)(C)OC(=O)N1CCN(c2nc(-c3ccccc3)c3cc([N+](=O)[O-])ccc3n2)CC1 14.7%
COc1ccc(-c2cn3cccnc3n2)cc1NC(=O)c1ccc(F)c(F)c1 -13.5% [at 5.8 µM]
FC(F)(F)c1nc(N2CCN(Cc3ccccc3)CC2)nc2c1CCCCC2 11.8% [at 5.7 µM]
CCC(CC)C(=O)Nc1cc(-c2cn3cccnc3n2)ccc1OC 11.5% [at 6.6 µM]
CCCC(=O)Nc1cc(-c2cn3cccnc3n2)ccc1OC 2.2% [at 7.2 µM]
COc1ccccc1-c1cc(C(F)(F)F)nc(N2CCN(c3ccccc3OC)CC2)n1 -2.8% [at 5 µM]
COc1ccc(-c2cn3cccnc3n2)cc1NC(=O)c1cc(C)cc(C)c1 4.9% [at 6 µM]
FC(F)(F)c1cc(-c2ccco2)nc(N2CCN(C(c3ccccc3)c3ccccc3)CC2)n1 -10.5% [at 4.8 µM]
O=C(O)/C=C/C(=O)N1CCN(c2nc(-c3ccccc3)c3ccccc3n2)CC1 6.6% [at 5.7 µM]
COc1ccc(-c2cn3cccnc3n2)cc1NC(=O)c1ccc(Br)o1 -10% [at 5.4 µM]
COc1ccc(-c2cn3cccnc3n2)cc1NC(=O)c1ccc(Br)cc1 -12.5% [at 5.3 µM]
COc1ccc(-c2cn3cccnc3n2)cc1NC(=O)c1ccc(Cl)cc1 3% [at 5.9 µM]
O=C(O)CCCC(=O)N1CCN(c2nc(-c3ccccc3)c3ccccc3n2)CC1 -1.7% [at 5.5 µM]
CCN1CCN(c2nc(-c3ccc(Cl)cc3)cc(C(F)(F)F)n2)CC1 -7.7% [at 6 µM]
COc1cccc(-c2cc(C(F)(F)F)nc(N3CCN(c4ccccc4OC)CC3)n2)c1 -10.4% [at 5 µM]
COc1ccc(-c2cc(C(F)(F)F)nc(N3CCN(C)CC3)n2)cc1 -15.1% [at 6.3 µM]
CC(=O)N1CCN(c2nc(-c3ccccc3)c3cc(C)ccc3n2)CC1 5.6% [at 6.4 µM]
O=C(c1ccccc1)N1CCN(c2nc(-c3ccccc3)c3ccccc3n2)CC1 -1.3% [at 5.6 µM]
COc1ccc(C2CC(=O)c3cnc(N4CCN(Cc5ccc6c(c5)OCO6)CC4)nc3C2)c(OC)c1 (configuration not stated) -2.7% [at 4.4 µM]
Clc1ccccc1-c1nc(N2CCN(c3ccccc3)CC2)nc2ccc(Br)cc12 -7.9% [at 4.6 µM]
Cc1ccc2nc(N3CCN(C(=O)CCCC(=O)O)CC3)nc(-c3ccccc3)c2c1 1.1% [at 5.3 µM]
